In the library only some 1.1% were active in any assay of this set; here they are far more common.
HTR5A ag = counter-screen for OPRM1-OPRD1 agonists: human HTR5A agonism. HTR5A agonist assay, luminescence, cell-based. P47898. activation, % at 9.3 µM. hit rate 0.61% among 340,000. AID 504692; in the data active = activation mostly above about 9.5%, no sharp cut-off; inactive = mostly below about 7.6%;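 also: 0% = cells with vehicle only and 100% = reference agonist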
Target sequence (P47898 whole entry, looked up): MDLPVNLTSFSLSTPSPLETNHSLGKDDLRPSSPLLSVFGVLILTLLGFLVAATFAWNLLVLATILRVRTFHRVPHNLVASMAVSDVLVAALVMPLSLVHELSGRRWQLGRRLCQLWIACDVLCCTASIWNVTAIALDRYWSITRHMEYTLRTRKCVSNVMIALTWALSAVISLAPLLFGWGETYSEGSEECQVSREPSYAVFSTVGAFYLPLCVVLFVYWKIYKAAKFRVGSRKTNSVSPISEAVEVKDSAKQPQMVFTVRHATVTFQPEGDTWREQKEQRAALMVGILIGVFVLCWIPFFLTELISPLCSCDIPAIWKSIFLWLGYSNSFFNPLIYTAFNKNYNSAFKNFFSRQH
OPRM1-OPRD1 inv = inverse agonists of human mu-delta opioid receptor heterodimerization; hit rate 0.21% among 340,000; inhibition, % at 9.3 µM; cell-based MOR-DOR heterodimer luminescence, inverse agonism; in the data active = inhibition above about 22%, passing the limit was not always enough;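 also: 0% = cells with DMSO and 100% = wells without cells with DMSO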
MOR-DOR ag-1 = OPRM1-OPRD1 heterodimerization agonism. cells, luminescence. activation, % at 9.3 µM. hit rate 0.3% among 340,000;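 also: 0% = vehicle-treated cells and 100% = reference agonist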
HTR5A inv ag = inverse agonist of human HTR5A in OPRM1-OPRD1 counter-screen | inhibition, % at 9.3 µM | P47898 | hit rate 0.083% among 340,000 | HTR5A cell line, luminescence, inverse agonism | AID 504634; in the data active = inhibition mostly above about 23%, no sharp cut-off; inactive = mostly below about 18%;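 also: 0% = cells with DMSO and 100% = no-cell wells with DMSO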
MOR-DOR ag-2 = opioid heterodimer agonism, HTR5A counter-screen | hit rate 13% among 800 | AID 504913 | U2OS counter-screen cells, complementation luminescence, 3 h | activation, % at 9.3 µM | shares compounds with HTR5A ag
HTR5A ag confirm = HTR5A (human) agonism, confirmation | shares compounds with HTR5A ag | HTR5A agonist cell assay, luminescence | activation, % at 9.3 µM | hit rate 17% among 800 | AID 504915; in the data active = activation above about 17%;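 also: 0% = cells with vehicle only and 100% = full reference agonist response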
* marks the source's active call; other numbers are inactive results. Rule as the data show it, unless noted: active = activation above about 18%; inactive = the rest.

CCCCOC(=O)Cn1c(-c2ccccc2)nc2ccccc2c1=O was read as HTR5A ag -2.1, OPRM1-OPRD1 inv -18.1, MOR-DOR ag-1 3.2 and HTR5A inv ag 7.1.
Screening Cc1cc(C)nc(NNS(=O)(=O)c2c(C)cc(C(C)(C)C)cc2C)n1 returned HTR5A ag -5.1, OPRM1-OPRD1 inv 25.2, MOR-DOR ag-1 -4.8 and HTR5A inv ag 12.4.
`COc1ccc(Cn2c(N)c(S(=O)(=O)c3cccs3)c3nc4ccccc4nc32)cc1` gave HTR5A ag 15.1*, OPRM1-OPRD1 inv -13.3, MOR-DOR ag-1 2.6, HTR5A inv ag -4.8, MOR-DOR ag-2 3.1 and HTR5A ag confirm 3.3.
`Cc1ccc(-c2nnc(CCC(=O)NCc3csc(C)n3)o2)s1` gave HTR5A ag -2.5, OPRM1-OPRD1 inv 10.6, MOR-DOR ag-1 -2.0 and HTR5A inv ag 0.2.
Screening O=C1NC2(CCCCO2)CO1 (configuration not stated) returned HTR5A ag 3.3, OPRM1-OPRD1 inv 8.9, MOR-DOR ag-1 -1.7 and HTR5A inv ag -3.0.
`CCn1c(N2CCN(S(=O)(=O)c3ccc(OC)cc3)CC2)nc2ccccc21` gave HTR5A ag 18.1*, OPRM1-OPRD1 inv 4.4, MOR-DOR ag-1 -0.9, HTR5A inv ag -68.6, MOR-DOR ag-2 2.5 and HTR5A ag confirm 37.1*.
COc1ccc(C(=O)NC2CCCCCC2)cc1S(=O)(=O)Nc1ccc(Br)cc1 was read as HTR5A ag 14.6*, OPRM1-OPRD1 inv -3.8, MOR-DOR ag-1 0.8, HTR5A inv ag -39.0, MOR-DOR ag-2 1.4 and HTR5A ag confirm 5.4.
Screening OCC1OCOC2C(CO)OCOC12 (configuration not stated) returned HTR5A ag -1.5, OPRM1-OPRD1 inv 12.7, MOR-DOR ag-1 -2.5 and HTR5A inv ag 5.3.
For C[C@H](CO)N1C[C@H](C)[C@@H](CN(C)C(=O)Nc2ccc3c(c2)OCO3)Oc2ccc(NS(=O)(=O)c3cn(C)cn3)cc2C1=O the results were HTR5A ag -3.9, OPRM1-OPRD1 inv 16.4, MOR-DOR ag-1 -2.9 and HTR5A inv ag -2.4.
For COc1ccc(C(=O)N/N=C/c2cc(Br)ccc2O)cc1OC the results were HTR5A ag 17.4*, OPRM1-OPRD1 inv -0.5, MOR-DOR ag-1 0.1, HTR5A inv ag -54.6, MOR-DOR ag-2 -0.6 and HTR5A ag confirm -2.6.
For CC(=O)SC1CC(=O)C=C2CCC3C4CCC(=O)OC4(C)CCC3C21C (configuration not stated) the results were HTR5A ag -0.9, OPRM1-OPRD1 inv 14.1, MOR-DOR ag-1 -2.7 and HTR5A inv ag 3.4.
COc1c(C(=O)NC(=S)Nc2nnn(C)n2)cc2ccccc2c1Br was read as HTR5A ag -0.8, OPRM1-OPRD1 inv 3.1, MOR-DOR ag-1 -0.6 and HTR5A inv ag 2.0.
N/C(=N\OC(=O)c1ccc2ccccc2c1)c1ccncc1 was read as HTR5A ag 5.1, OPRM1-OPRD1 inv -85.0, MOR-DOR ag-1 11.8 and HTR5A inv ag -13.6.
COc1cccc(C(C(=O)NC(C)(C)C)N(C(=O)CCC(=O)Nc2cc(C)on2)C(C)C)c1OC (configuration not stated) was read as HTR5A ag -2.4, OPRM1-OPRD1 inv 15.1, MOR-DOR ag-1 -2.8 and HTR5A inv ag 12.7.
Screening CC(C)(C)c1ccc(OCC(=O)N2CCN(c3ccccn3)CC2)cc1 returned HTR5A ag 15.1*, OPRM1-OPRD1 inv 0.5, MOR-DOR ag-1 -0.1, HTR5A inv ag -37.0, MOR-DOR ag-2 17.6 and HTR5A ag confirm 17.4*.
For COc1ccccc1NCC(=O)c1ccc(Cl)cc1 the results were HTR5A ag -0.2, OPRM1-OPRD1 inv 16.9, MOR-DOR ag-1 -3.0 and HTR5A inv ag 0.8.
Screening COc1ccc(C(CCN2CCCC(C)C2)c2c(OC)cc(OC)c3c(-c4ccccc4)cc(=O)oc23)cc1 (configuration not stated) returned HTR5A ag 22.6*, OPRM1-OPRD1 inv 6.7, MOR-DOR ag-1 -1.2, HTR5A inv ag -66.2, MOR-DOR ag-2 -0.6 and HTR5A ag confirm -4.7.
NCCCCc1ccc2ccc3cccc4ccc1c2c34 was read as HTR5A ag 16.2*, OPRM1-OPRD1 inv -36.1, MOR-DOR ag-1 6.6, HTR5A inv ag -40.5, MOR-DOR ag-2 14.9 and HTR5A ag confirm 4.8.
`O=C(N/C(=C/c1ccc(F)cc1)C(=O)N1CCCC1)c1ccccc1` gave HTR5A ag 3.0, OPRM1-OPRD1 inv 17.3, MOR-DOR ag-1 -3.2 and HTR5A inv ag -7.9.
CCOC(=O)c1c(C)oc2c1c(C=NCCO)c(O)c1ccccc12 was read as HTR5A ag 16.5*, OPRM1-OPRD1 inv -48.3, MOR-DOR ag-1 8.8, HTR5A inv ag -45.7, MOR-DOR ag-2 4.0 and HTR5A ag confirm 3.9.
COc1ccc(C(=O)OCC(=O)c2ccc(S(=O)(=O)N3CCCCC3)cc2)c(OC)c1 was read as HTR5A ag 0.6, OPRM1-OPRD1 inv 8.9, MOR-DOR ag-1 -1.4 and HTR5A inv ag 4.4.
O=C(Nc1ccc2c(c1)OCO2)c1cc(-c2ccccc2Cl)on1 was read as HTR5A ag 17.2*, OPRM1-OPRD1 inv -46.1, MOR-DOR ag-1 7.3, HTR5A inv ag -33.9, MOR-DOR ag-2 0.3 and HTR5A ag confirm 3.6.
`O=S(=O)(Nc1cccc(-c2ccc3nncn3n2)c1)c1ccccc1F` gave HTR5A ag 20.1*, OPRM1-OPRD1 inv -34.2, MOR-DOR ag-1 5.1, HTR5A inv ag -52.4, MOR-DOR ag-2 18.4* and HTR5A ag confirm 12.8.
O=C(c1ccco1)N1CCN(C(=O)c2ccc(-c3cccc(C(F)(F)F)c3)o2)CC1 was read as HTR5A ag 35.3*, OPRM1-OPRD1 inv 9.3, MOR-DOR ag-1 -1.4, HTR5A inv ag -92.1, MOR-DOR ag-2 0.2 and HTR5A ag confirm 23.4*.
`O=S(=O)(c1ccc(F)cc1)N1CCN(Cc2ccccn2)CC1` gave HTR5A ag -1.8, OPRM1-OPRD1 inv 6.1, MOR-DOR ag-1 -1.2 and HTR5A inv ag 5.0.
CCN=C1S/C(=C\c2cc(Br)c(O)c(OC)c2)C(=O)N1CC was read as HTR5A ag -3.0, OPRM1-OPRD1 inv -15.1, MOR-DOR ag-1 3.2 and HTR5A inv ag 10.9.
For COc1cc(-c2nc3ccc(C)cn3c2Nc2ccc3c(c2)OCCO3)ccc1O the results were HTR5A ag 42.9*, OPRM1-OPRD1 inv -13.1, MOR-DOR ag-1 2.5, HTR5A inv ag -108.0, MOR-DOR ag-2 3.1 and HTR5A ag confirm 38.8*.
For Cc1ccccc1C(=O)Nc1cccc(-c2ccc(N3CCOCC3)nn2)c1 the results were HTR5A ag 1.1, OPRM1-OPRD1 inv 8.2, MOR-DOR ag-1 -1.7 and HTR5A inv ag -8.3.
`Cc1cccc(NC(=O)c2cc(NC(=O)c3ccco3)ccc2N2CCCCC2)c1` gave HTR5A ag 1.7, OPRM1-OPRD1 inv 8.9, MOR-DOR ag-1 -1.8 and HTR5A inv ag -18.7.
